From PubChem
Compounds with a hit are over-represented: about 11% of the library has one in this group of screens.
PNC assembly inh: perinucleolar compartment assembly inhibition; 140,000 compounds, 3.1% hits; activity change (PNC), negative = inhibition, % at 10 µM; PC3M PTB-GFP, PNC prevalence imaging, 16 h; hits give low values; AID 2417;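 active = readout at or below -70, meaning at least 70% loss of cells showing the perinucleolar compartment, a nuclear body marking cancer cells; inconclusive = readout between -30 and a set limit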;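 also: plate controls were DMSO wells for no effect and camptothecin positive control wells for full effect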
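Compounds are pinned in duplicate onto adhered PC3M cells stably expressing GFP-tagged PTB and incubated 16 h at 37 C. Cells are then fixed, nuclei stained with Hoechst, and PNC-positive cells counted.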
ALDH1A1 block: inhibitors of human aldehyde dehydrogenase 1A1; P00352; Purified ALDH1A1, NADH fluorescence, propionaldehyde substrate; Potency, µM (top dose mostly 75.3 µM), without a hit: at the top dose activity, negative = inhibition, hits mostly inhibitors; 220,000 compounds, 7.3% hits;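 also: potency is read from the fitted curve at half-maximal effect; plate controls were no enzyme wells and a reference inhibitor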
HPGD inh: inhibitors of human 15-hydroxyprostaglandin dehydrogenase (HPGD) | 150,000 compounds, 4.3% hits | purified HPGD, NADH fluorescence kinetic, PGE2 substrate | AID 894 | P15428 | Potency, µM, inactives show top-dose activity change, negative = inhibition, actives largely listed as inhibitors; also: potency is read from the fitted curve at half-maximal effect
Target sequence (P15428 whole entry, looked up): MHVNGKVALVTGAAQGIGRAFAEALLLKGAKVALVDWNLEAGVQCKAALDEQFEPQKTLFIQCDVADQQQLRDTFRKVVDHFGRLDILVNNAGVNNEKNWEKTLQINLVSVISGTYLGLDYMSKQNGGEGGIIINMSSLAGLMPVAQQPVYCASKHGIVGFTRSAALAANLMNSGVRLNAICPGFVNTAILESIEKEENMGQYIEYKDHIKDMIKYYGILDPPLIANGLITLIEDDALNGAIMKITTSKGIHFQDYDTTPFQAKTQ
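NADH formation kinetics: reaction with 30 uM PGE2 and 1 mM NAD+ (final), 20 nM enzyme, Tris-HCl pH 8 with Tween 20, after 15 min compound preincubation at room temperature. Fluorescence change, last versus first of five reads.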
Numbers without * were called inactive; ? = inconclusive; · = no result given; [ ] = another dose, or the depositor's remark. Unless noted, calls follow the shape of the dose curve; as a rule, active = well fitted inhibition curve with a large enough effect (not every such curve was filed as active); inconclusive = small, poorly fitted or top-dose-only effect, or another doubt; inactive = no such curve, though single readings can be large or run the other way. Unless noted, % is scaled to controls: 0 for no effect and ±100 for the full control effect.

SMILES	PNC assembly inh	ALDH1A1 block	HPGD inh
Cc1csc(SCC(=O)Nc2nc(-c3ccccc3)cs2)n1	-21	0%	-12%
COc1ccc(S(=O)(=O)n2cnc(C)c2)cc1	·	15%	·
CCOc1cc(OCC)nc(S(C)(=O)=O)n1	17	5%	-3%
CCOC(=O)/C(=C\c1cccc(O)c1)c1nc2sc(C)c(C)c2c(=O)[nH]1	?	7.9µM*	7.9µM*
CCOC(=O)c1nc(C)sc1-c1ccnn1S(=O)(=O)c1ccc(C)cc1	·	3.2µM*	·
CCOC(=O)C1(C)/C(=N/Nc2ccccc2Cl)C(=O)C(=O)N1c1ccccc1 (stereo unspecified)	-24	0.22µM*	40µM*
CCOc1cc(C2NC(=O)NC(O)(C(F)(F)F)C2C(=O)c2ccc(OC)cc2)ccc1O (stereo unspecified)	-1	5.6µM*	-12%
CC1=C(C(=O)Nc2ccccc2)C(c2ccncc2)C(C#N)=C(SCC(=O)Nc2ccccc2)N1 (stereo unspecified)	10	?	-8%
CC1(C)CC(=O)C/C(=N\NC(=O)C2CC23CCC3)C1 (stereo unspecified)	·	-4%	·
COC(=O)[C@@]1(Cc2ccc(F)cc2)[C@H]2c3cc(C(=O)N(C)C)n(Cc4ccc(C)o4)c3C[C@H]2CN1C(=O)c1ccccc1	·	-8%	18µM*
N[C@H](C(=O)O)[C@H]1C[C@H]1C(=O)O	·	15%	·
CCCNC(=O)Nc1ccsc1C(=O)OC	·	-12%	·
COC(=O)c1sccc1NC(=O)CSCCc1ccccn1	·	10%	·
CC(C)CNC(=O)c1cc(-c2ccc(Cl)c(Cl)c2)on1	29	-12%	-11%
C/C(=C\C(=O)Nc1nccs1)c1ccccc1	18	-5%	16µM*
CCOC(=O)c1[nH]c(C(=O)O)c(OC(=O)CC)c1C	·	8%	·
Cc1nc(C)c(CCNC(=O)c2ccccc2Br)s1	3	?	-30%
c1ccc2c(N3CCCCCC3)nc(-c3ccncc3)nc2c1	-21	-14%	-6%
NC(=O)CNC(=O)c1ccc(Cl)cc1	·	-2%	·
CCn1c(/C=C/N(C(C)=O)c2ccccc2)[n+](CC)c2ccc(Cl)cc21	?	2%	-1%
Cc1ccc(/C=C/C(=O)CCC(=O)O)cc1	·	11%	·
COc1ccc(NC(=S)Nc2ccccc2F)c(OC)c1	-26	10%	0%
COc1ccc(Nc2ncnc3c2cnn3Cc2ccccc2)cc1OC	-8	8.9µM*	·
Cc1ccc(C(=S)N2CCN(Cc3ccccc3)CC2)s1	·	14µM*	·
O=C(CSc1nnc(Cc2cccs2)n1Cc1ccco1)Nc1ccc(Cl)cc1Cl	10	?	-20%
SMILES	PNC assembly inh	ALDH1A1 block	HPGD inh
CCOC(=O)CN1C(=O)CSc2ccccc21	-4	8%	-22%
CCSc1nc2c(c(=O)n1CC)SC(C)C2 (stereo unspecified)	5	-8%	-11%
COc1cc(C2N(c3ccccn3)C(=O)C3CCCN32)cc(OC)c1OC (stereo unspecified)	?	22µM*	·
CCN(CC)S(=O)(=O)c1ccc(OC)c(NC(=O)CSc2cc(Cl)ccc2Cl)c1	?	-2%	-10%
CN1C(=O)CC(N2CCN(c3ccc(Cl)cc3)CC2)C1=O (stereo unspecified)	192	2%	?
Cc1ccccc1NC(=S)N(Cc1ccccc1)Cc1cccnc1	·	6%	·
CCOC(=O)OCC	·	?	-11%
COc1cccc(NC(=O)CSc2nc3c(c(-c4ccco4)c2C#N)CCCC3)c1	30	?	-21%
CCCN1CCC(=NNc2ccc(C(=O)O)cc2)CC1	·	25µM*	·
CC1CC(NC(=O)N(C)C)N(C)C(=O)N1 (stereo unspecified)	0	19%	-3%
COC(=O)[C@@]1(Cc2ccc(OC)cc2)[C@H]2c3cc(C(=O)N(C)C)n(Cc4ccccc4)c3C[C@H]2CN1C(=O)c1ccccc1	·	-1%	-3%
O=C(O)C1CCN(C(=O)CCc2ccccc2)CC1	·	3%	·
CCO[C@H]1OC(C(=O)NC2CC2)=C[C@@H](C2CC2)[C@@H]1CCCO	·	-4%	·
CCc1cc(-c2n[nH]c(=S)n2CC)cs1	-9	?	-28%
O=C(c1ccc(Cl)cc1)c1nnc(-c2ccncc2)o1	-82*	6%	-24%
CN1CCN(C(=O)c2ccc(COc3ccc(C(C)(C)C)cc3)o2)CC1	13	2%	-9%
CCc1cccc(CC)c1NC(=O)CSc1nc2ccc(N3C(=O)C4C(C3=O)[C@H]3C=C[C@@H]4C3)cc2s1 (stereo partly specified)	-24	18µM*	20µM*
CC1CCc2sc(C(=O)OCC(=O)NC(C)C)cc2C1 (stereo unspecified)	·	5%	·
Cc1ccnc(NC(=S)NC(=O)/C=C/c2ccco2)c1	?	?	-14%
c1cncc(-c2nccc(-n3ccnc3)n2)c1	·	17%	-7%
